Screening results deposited in PubChem BioAssay by several laboratories.
GAA850 FXN act = increases GAA850 frataxin promoter reporter activity | AID 540364 | activation, % at 6 µM | HEK293 lucGAA850 FXN promoter luciferase reporter, 24 h; percent of 10 µM SAHA response | actives 0.56% (n = 360,000);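 active = activation above the average of all compounds screened plus 3 SD, cutoff fixed separately per campaign, cut at about 7.5% in these data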
HSF1 inh = HSF1 inhibition. NIH3T3-HGL HSE-luciferase, MG132-induced, luminescence 8 h; active compounds read low. activity change, negative = inhibition, % at 7.5 µM (by protocol). actives 0.77% (n = 300,000). AID 2098;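 active = more than half of replicate wells show activity change below -50%, luminescence cut by over half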;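 note: luciferase reports HSF-1 transcriptional activity via heat shock element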
DAX1 inh = inhibitors of human orphan nuclear receptor DAX1 (NR0B1); P51843; HEK293 Gal4-DAX1 luciferase reporter, luminescence; inhibition, % at 6.75 µM; actives 0.99% (n = 340,000);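 active = inhibition above the mean over all tested compounds plus 3 SD, cut at about 4.2% in these data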;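 note: inhibition shows as a rise in luminescence from relieved DAX1 repression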
AHR act = activates the human aryl hydrocarbon receptor. actives 2.5% (n = 320,000). AHR-responsive luciferase reporter cells, luminescence. P35869. activation, % at 5 µM; in the data active = activation above about 47%
HSF1 activator = increases HSF-1 driven luciferase reporter signal; NIH3T3-HGL HSF-1 luciferase reporter, MG132, 8 h; 100% = twice DMSO control signal; activation, % at 9 µM; actives 1.7% (n = 300,000); AID 504408;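 active = mean replicate activation of at least 50% with a set share of replicates each reaching 50%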
AHR act confirm = confirmation of human aryl hydrocarbon receptor activators; shares compounds with AHR act; activation, % at 9 µM; AID 2845; actives 87% (n = 2,300); human cells, AHR-responsive luciferase reporter, luminescence; in the data active = activation above about 49%;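 note: HepG2 hepatoma cells carrying a DRE-driven firefly luciferase reporter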
PXR counter = activates human PXR in AHR activator counter-screen. shares compounds with AHR act. cell-based PXR reporter, luciferase luminescence. activation, % at 11.6 µM. actives 88% (n = 2,300). AID 434939; in the data active = activation above about 11%;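 note: human hepatoma DPX-2 cells expressing full-length human PXR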
Target sequence (O75469 whole entry, looked up): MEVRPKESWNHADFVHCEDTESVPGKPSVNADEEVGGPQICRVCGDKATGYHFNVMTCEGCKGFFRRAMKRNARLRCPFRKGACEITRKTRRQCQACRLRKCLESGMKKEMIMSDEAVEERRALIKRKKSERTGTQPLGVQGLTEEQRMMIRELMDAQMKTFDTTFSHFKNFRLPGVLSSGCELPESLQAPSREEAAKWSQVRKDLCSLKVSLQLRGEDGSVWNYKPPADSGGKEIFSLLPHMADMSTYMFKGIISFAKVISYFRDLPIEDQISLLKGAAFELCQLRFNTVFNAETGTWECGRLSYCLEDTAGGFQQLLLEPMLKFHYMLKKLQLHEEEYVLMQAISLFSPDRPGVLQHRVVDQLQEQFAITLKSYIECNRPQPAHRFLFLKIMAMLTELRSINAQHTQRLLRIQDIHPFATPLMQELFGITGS
Hits are given with their value; n = inactive; x = no result given. Rows were chosen to be rich in hits. Some 5.4% of all compounds tested hit in one or more screens of this group.

SMILES	GAA850 FXN act	HSF1 inh	DAX1 inh	AHR act	HSF1 activator	AHR act confirm	PXR counter
COc1ccc(NS(=O)(=O)c2ccc3nc(COc4ccc(C#N)cc4)[nH]c3c2)cc1	n	n	n	n	n	x	x
CCn1c2ccccc2c2cc(NC(=O)c3cccc([N+](=O)[O-])c3)ccc21	n	n	n	86	n	89	33
COc1cccc(C(=O)Nc2c(C(N)=O)oc3ccccc23)c1	n	n	n	94	n	133	21
COc1cc2ccccc2cc1C(=O)Nc1ccc(Br)cn1	n	n	n	x	n	x	x
CC(C)C[C@H](NC(=O)OC(C)(C)C)C(=O)NCC1CCC(C(=O)N[C@@H](Cc2ccccc2)C(=O)O)CC1 (stereo partly specified)	n	n	n	n	n	x	x
CC(=O)c1c(C)[nH]c(C(=O)Nc2nccs2)c1C	n	n	n	133	n	74	36
CCOc1ccccc1NC(=O)CCCc1ccc(OC)c(C)c1	n	n	n	n	n	x	x
N#CC1=C(N)Oc2n[nH]c(-c3ccc(F)cc3)c2C1c1ccncc1 (stereo unspecified)	n	n	n	106	67	103	18
Cc1ccc(SCC(=O)NCCc2ccccc2)cc1	n	n	n	n	n	x	x
CCCCN(C)C(=O)c1sc(=O)n(CC(=O)c2ccccc2OC)c1C	n	x	x	x	x	x	x
COc1ccc(/C=C/C(=O)NC(=S)NNC(=O)c2cccnc2)cc1	n	n	n	n	n	x	x
Cc1oc2c(C)c(O)ccc2c(=O)c1N1C(=O)c2ccccc2C1=O	n	n	n	n	n	x	x
COc1ccc(-c2coc3cc(O)cc(O)c3c2=O)cc1	n	n	n	n	n	x	x
O=C(N/N=C/c1c[nH]c2c1ccc1ccccc12)c1ccc([N+](=O)[O-])cc1	n	n	n	105	n	79	11
CSCCC(N=C1NS(=O)(=O)c2ccccc21)C(=O)N1CCCC(C(N)=O)C1 (stereo unspecified)	n	n	n	n	n	x	x
COCCCNC(=O)c1cn(CCOC)c(=O)c2c1c1ccccc1n2C	n	n	n	n	n	x	x
CCN(CC)c1ccc(CNc2ccc3c(c2)ncn3CC)cc1	x	n	x	n	n	x	x
c1ccc(-c2nnc3n2N=C(c2ccc4c(c2)OCO4)CS3)nc1	n	n	n	94	n	n	13
CN(C)CCCNC(=O)c1cccc(-c2cnc3cccnn23)c1	n	x	x	x	x	x	x
Cc1ccc(OCc2nc(C#N)c(NCc3ccc4c(c3)OCO4)o2)cc1	n	n	n	n	n	x	x
Cc1cc(OCc2nc3ccccc3s2)ccc1N	n	n	n	86	n	92	34
NC(=O)c1c(NC(=O)c2ccccc2F)sc2c1CCCC2	n	n	5.4	205	75	104	28
Cc1nc(NC(=O)CSc2nnc(-c3ccc4c(c3)OCO4)o2)c(Cl)cc1Cl	n	n	n	128	n	105	88
Cc1ccc(-n2nc3ccc(N)cc3n2)cc1	n	n	n	88	n	76	n
C=CCn1c(O)c(N=Nc2ccccc2O)c2ccccc21	n	x	n	82	x	87	33
SMILES	GAA850 FXN act	HSF1 inh	DAX1 inh	AHR act	HSF1 activator	AHR act confirm	PXR counter
COc1ccccc1-c1nc(-c2ccc(Br)o2)no1	n	n	n	91	n	131	58
Cc1ccc2[nH]c(=O)c(-c3nc4cc(C)ccn4c3NCc3ccco3)cc2c1	n	n	n	88	n	75	39
Nc1ccc2nn(-c3ccc(F)cc3)nc2c1	n	n	4.3	106	n	n	14
COc1cc([N+](=O)[O-])ccc1NC(=O)CSc1nncn1-c1cccnc1	n	n	n	n	n	x	x
Cc1ccc(NC(=O)CSc2nnc(-c3n[nH]c4ccccc34)n2-c2ccccc2)c(C)c1	n	n	n	n	n	x	x
C[n+]1c(/C=C/c2ccc(O)cc2)ccc2ccccc21	n	n	n	n	n	x	x
COc1ccc(C(=O)Nc2ccc(Nc3ccccc3)cc2)cc1[N+](=O)[O-]	n	n	n	n	n	x	x
CC(OC(=O)c1ccc(-c2ccc(O)cc2)cc1)C(=O)NC1CCCCC1C (stereo unspecified)	n	n	n	n	n	x	x
CCOC(=O)CC(NC(=O)Cc1ccccc1)c1ccccc1Cl (stereo unspecified)	n	n	n	n	n	x	x
CC(C)CNC(=S)N(CCCO)Cc1cc2cc3c(cc2[nH]c1=O)OCO3	n	n	n	92	n	100	19
c1ccc(Nc2nc(-c3ccccn3)cs2)cc1	n	n	n	116	n	53	x
COc1cc2c(cc1OC)C(C1C(=O)CC(C)(C)CC1=O)N(C(=O)CCl)CC2 (stereo unspecified)	n	n	n	n	n	x	x
Cc1ccc(-c2noc(-c3ccccc3Br)n2)cc1	n	x	4.2	126	x	120	18
CN(C(=O)c1cc([N+](=O)[O-])ccc1NCc1cccnc1)c1ccccc1	n	n	n	80	n	72	88
COc1cc(N)c(Cl)cc1NC(=O)c1ccccc1	n	n	n	94	n	117	15
O=[N+]([O-])c1cc([N+](=O)[O-])c(Oc2c(F)ccc(F)c2F)cc1NN1CCCCC1	n	n	n	n	n	x	x
Cc1cccc(Nc2nc3c(s2)CCCC3)c1	n	n	n	n	n	x	x
COc1ccc(C)c2sc(NNC(=O)COc3ccccc3)nc12	x	n	x	80	n	99	15
COc1ccc(CCNC(=O)c2cccc(C(=O)NCCc3ccc(OC)cc3)n2)cc1	n	n	n	n	n	x	x
Cc1[nH]c2ccccc2c1/C=C/C(=O)c1ccccc1	n	n	n	129	n	123	73
CC(=O)c1c(C)[nH]c(C(=O)Nc2cc(C)ccc2C)c1C	n	n	n	118	n	93	38
O=c1c(Cl)c2oc3ccccc3nc-2c2ccccc12	n	n	n	81	n	123	16
COc1cc(N=Nc2ccc3ccccc3c2)ccc1O	n	n	8.1	84	55	n	13
O=C(Nc1ccccc1)c1oc2ccccc2c1NC(=O)C1CC1	n	n	n	103	n	n	51
COc1ccccc1OCCNC(=O)C(CCSC)NS(=O)(=O)c1ccccc1F (stereo unspecified)	n	n	n	n	n	x	x
SMILES	GAA850 FXN act	HSF1 inh	DAX1 inh	AHR act	HSF1 activator	AHR act confirm	PXR counter
c1ccc(-c2noc(-c3ccc4c(c3)OCO4)n2)cc1	n	n	n	87	n	n	n
COc1ccc(Br)cc1C(=O)Nc1cccc(NC(=O)c2ccco2)c1	n	n	n	84	n	98	15
CCn1cc(-c2n[nH]c(=S)n2-c2ccc(C)cc2Br)c(=O)c2ccc(C)nc21	n	x	n	n	x	x	x
O=C(Nc1nccs1)c1ccc(-c2ccc(Cl)cc2)o1	n	n	4.6	84	57	n	26
NC1=NC2(CCCC2)n2c(nc3ccccc32)N1	n	n	n	n	n	x	x
COc1ccc(C)cc1NC(=O)CCNS(=O)(=O)c1ccc2c(c1)CCC(=O)N2	n	n	n	n	n	x	x
